Results filed as inconclusive are left out. Calls of active or inactive are those of the source. Calls follow the shape of the dose curve; as a rule, active = well fitted inhibition curve with a large enough effect; inconclusive = small, poorly fitted or top-dose-only effect; inactive = flat fitted curve, though single readings scatter. Where a SMILES comes first, the peptide text is derived from it. Bridges are numbered along the chain shown (N, C = ends). [ ]: non-standard residue; d: D form. hArg = N=C(N)NCCCC[C@H](N)C(=O)O; Mpa = O=C(O)CCS

The record followed here is PubChem BioAssay (NCATS).
% is scaled to controls: 0 for no effect and ±100 for the full control effect.

The test system of this assay is MCC-26. As to the kind of experiment: qHTS assay to identify novel small-molecules to repurpose for Merkel cell carcinoma treatment (AID 1296009). Also: nearly all actives have a fitted effect of over 60% in size. The conditions noted are these: MCC and control cell lines, CellTiter-Glo viability, 72 h; series mostly up to 46 µM. An excerpt:
MCC is a rare and aggressive neuroendocrine skin cancer with limited treatment options. Approximately 80% of MCCs have the Merkel cell polyomavirus (MCPyV) DNA integrated into the host genome (virus-positive: VP-MCC) and viral oncogenes drive oncogenesis. The remaining MCCs are virus-negative (VN-MCC) and are caused by UV mutagenesis. To identify novel treatments for VP-MCC and/or VN-MCC we screened three VP-MCC cell lines (WAGA, MKL-1, MKL-2), three VN-MCC cell lines (MCC-13, MCC-26, UISO), and four immortalized, non-transformed control cell lines (HaCaT, HEK293T, CRL7250, NIH-3T3) against ~2,400 compounds in the NCGC Pharmaceutical Collection (NPC) and ~1,900 compounds in the Mechanism Interrogation PlatE (MiPE). Using cell viability as a readout (CellTiter-Glo assay) we found both overlapping and distinct drugs that can be repurposed for the treatment of VP-MCC and VN-MCC.
A high-throughput screen was conducted in 1536-well white flat bottom plates (Corning) on a Kalypsys robotic system. Cell lines WAGA, MKL-1, MKL-2, MCC-13, MCC-26, UISO, HaCaT, HEK293T, CRL7250, and NIH-3T3 were screened against 2 small molecule annotated drug libraries NPC and MIPE in dose response (8 and 11 pt. respectively) measuring cell viability after 72 hours of incubation. […] A 1,536 pintool (Kalypsys) was used to transfer 23 nL of compound in DMSO to the 1,536-well assay plates. After 72 hr incubation at 37 degree celsius, 2.5 uL of CellTiter-Glo (Promega) was dispensed into each well using a BiorapTR. Plates were incubated at room temperature for 10 min, transferred to a ViewLux (PerkinElmer) and the luminescence was recorded using an exposure time of 2 seconds. Relative luminescence units (RLUs) were normalized to in-plate controls (no cells as a positive (cytotoxicity) control, DMSO as negative control) and the normalized data was processed using NCATS in-house software.
Take `C[C@@H](c1ncncc1F)C(O)(Cn1cncn1)c1ccc(F)cc1F` (stereo not given in full): the result was inactive. In the case of `Cc1c(C)c2c(c(C)c1OC(=O)c1cccnc1)CC[C@@](C)(CCC[C@H](C)CCC[C@H](C)CCCC(C)C)O2`, the result was inactive. Same read-out and setting: for `CC1(c2ccccc2)OC(C(=O)O)=CC1=O` (stereo not given) the value was “inactive”; for `Cc1ccc(C(C)C)c(O)c1`, “inactive”; for `O=C(CCBr)N1CCN(C(=O)CCBr)CC1`, “inactive”. On the same count and under the same terms, for `O=C(O)c1ccccc1C(=O)Nc1ccc(S(=O)(=O)Nc2nccs2)cc1` the value was “inactive”.

Consider `NS(=O)(=O)c1ccc(C(=O)O)cc1`, for which the outcome was inactive.

Consider `NNC(=O)CP(=O)(c1ccccc1)c1ccccc1`, for which the result was inactive. On to `NC(=O)[C@@H]1CSSCCC(=O)N[C@@H](CCCCN=C(N)N)C(=O)NCC(=O)N[C@@H](CC(=O)O)C(=O)N[C@@H](Cc2c[nH]c3ccccc23)C(=O)N2CCC[C@H]2C(=O)N1` ([Mpa][hArg]GDWPC-NH2; disulfide 1-7), for which the call was inactive. Same read-out and setting: under `Cn1cc(C(=O)[C@@H]2CCc3nc[nH]c3C2)c2ccccc21` stands “inactive”.

As for `CCOc1ccc(C(=O)OCCN(CC)CC)cc1`, the outcome was inactive. On the same count and under the same terms, under `NC(=O)NS(=O)(=O)c1ccc(N)cc1` stands “inactive”; under `O=C1c2cccc(O)c2C(=O)c2c(O)cccc21`, “inactive”; under `O[C@@H]1CO[C@H]2[C@@H]1OC[C@@H]2O`, “inactive”.

Consider `CC[C@H](C)[C@H](N)C(=O)O`, for which the result was inactive. Regarding `NC(N)=NCCN1CCCCCCC1`, the activity change, negative = cytotoxicity is 12.5% [at 0.597 µM] (inactive). As for `Cc1ccc(S(=O)(=O)NC(=O)NC2CCCCCCC2)cc1`, the result was inactive. Turning to `CC(=O)Nc1ccc(OCCOCCOc2ccc(NC(C)=O)cc2)cc1`, the compound was classed as inactive. `O=C1c2ccccc2S(=O)(=O)N1CCCCN1CCN(c2ncccn2)CC1`: the outcome was inactive. For the compound `C1CCN2C[C@@H]3C[C@@H](CN4CCCC[C@@H]34)[C@H]2C1`, the compound was called inactive. With `C[N+](C)(C)CC(O)CC(=O)[O-]` (stereo not given), the result was inactive. Consider `O=C(NCN1CCOCC1)c1cnccn1`, for which the call was inactive.

Turning to `CC(=O)N[C@H]1[C@H]([C@H](O)[C@H](O)CO)OC(C(=O)O)=C[C@@H]1N=C(N)N`, the outcome was inactive. In the case of `Cc1cc(-n2nc3ccc(Cl)cc3n2)c(O)c(C(C)(C)C)c1`, the call was inactive. As to `c1ccc2[nH]ccc2c1`, the compound was classed as inactive. On the same count and under the same terms, for `CC(=O)N(CC(O)CN(C(C)=O)c1c(I)c(C(=O)NCC(O)CO)c(I)c(C(=O)NCC(O)CO)c1I)c1c(I)c(C(=O)NCC(O)CO)c(I)c(C(=O)NCC(O)CO)c1I` (stereo not given) the value was “inactive”; for `CC1CCN(CCCC(=O)c2ccc(F)cc2)CC1`, “inactive”; for `O=c1[nH]cnc2nc[nH]c12`, “inactive”. The same measure, in the same setting: under `Cc1c(I)c(=O)n(-c2ccccc2)n1C` stands “inactive”. Same read-out and setting: for `COc1ccc2cc(CCC(C)=O)ccc2c1` the value was “inactive”.

As to `CC(=O)NCc1c(I)c(NC(C)=O)c(I)c(C(=O)O)c1I`, the call was inactive. The same measure, in the same setting: under `C=CCNC(N)=S` stands “inactive”; under `CNCc1ccccc1`, “inactive”; under `O=C(Cn1ccnc1[N+](=O)[O-])NCc1ccccc1`, “inactive”. Still for that read-out and setting: under `CCCCCCCC(=O)OCC(O)CO` (stereo not given) stands “inactive”. Turning to `O=C(/C=C/c1ccc(O)c(O)c1)O[C@@H]1C[C@@](OC(=O)/C=C/c2ccc(O)c(O)c2)(C(=O)O)C[C@@H](O)[C@@H]1O`, the call was inactive. With `CC(=O)OCC(=O)[C@@]1(O)CC[C@H]2[C@@H]3CCC4=CC(=O)C=C[C@]4(C)[C@@]3(F)[C@@H](O)C[C@@]21C`, the compound was called inactive.

As for `CCOC(=O)[C@H](CCc1ccccc1)N[C@@H](C)C(=O)N1CCC[C@H]1C(=O)O`, the call was inactive. Same read-out and setting: under `NNc1nnc(NN)c2ccccc12` stands “inactive”; under `NS(=O)(=O)c1cc(-c2nn[nH]n2)c(NCc2cccs2)cc1Cl`, “inactive”.
